Hits are enriched below; roughly 2% of the tested compounds scored in any of these assays.
EP2 antag – inhibitors of human EP2 prostaglandin E2 receptor | P43116 | C6 glioma cells expressing human EP2, cAMP TR-FRET; cells stimulated with saturating PGE2 | inhibition, % at 25 µM | 260,000 tested, 0.52% active | AID 1422;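 active = percent inhibition above 40 after rounding to a whole number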;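 also: rat C6 glioma host cells with rolipram phosphodiesterase inhibitor present; the protocol text gives 20 µM as final concentration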
EP2 mod – modulates human prostaglandin E2 receptor EP2 signaling | 260,000 tested, 0.83% active | induction, % at 25 µM | P43116 | EP2-expressing cells, cAMP HTRF FRET, PGE2 co-stimulation;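 active = compounds whose cAMP rise, as percent of the full-agonist control response, exceeds 60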;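 also: rat C6 glioma line stably carrying human EP2 under a CMV promoter; the protocol text gives 20 µM as final concentration; 100% = response of wells given 1 µM PGE2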
CHT block – human CHT choline transport inhibition. CHT-expressing cells, membrane potential dye, choline response; stronger effect = lower value. B-score at 10 µM. 310,000 tested, 0.86% active;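 active = B-score over 3 SD under the library average, and starting fluorescence ratio not unusually high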;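 also: choline stimulus applied at its EC90 after an EC20 pre-addition; B-score computed on integrated fluorescence ratio after choline addition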
CHT allo act – human CHT allosteric activation; Q9GZV3; CHT-expressing cells, membrane potential dye, choline EC20; stronger effect = higher value; LV-AA mutant CHT in HEK293 cells; B-score at 10 µM; 310,000 tested, 0.49% active; AID 488977;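 active = initial fluorescence not abnormally high and integrated response B-score, plate-corrected, over 3 SD above library mean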
EP2 cAMP induct – EP2 receptor cAMP induction, counter-screens negative. AID 1080. 1,300 tested, 47% active. calls only at 20 µM (by protocol). shares compounds with EP2 mod. C6 glioma EP2 cells, cAMP HTRF induction; plus low (about EC15) PGE2 agonist;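 active = cAMP induction above 50% in the main assay while under 30% in all four parallel counter assays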;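 also: rat C6 glioma cells stably expressing human EP2 receptor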
Starred values were filed as active, the others as inactive; i = inactive; / = no result given; + = active, no number; ! = a repeat was not active.

SMILES	EP2 antag	EP2 mod	CHT block	CHT allo act	EP2 cAMP induct
CCC(C)(C(=O)NC1CCCCC1)N(C(=O)C1CCC(=O)N1)c1ccccc1 (stereo unspecified)	7	67*	i	i	i
CC1CCN(C(=O)CSc2nnc3n(Cc4ccc(F)cc4)c4ccccc4n23)CC1	9	35	/	/	/
CCN(CC)C1=N/C(=C\c2ccc(OC)cc2)C(=O)N1c1ccccc1	-1	34	i	i	/
COc1ccc(C)cc1NC(=O)CSc1nc2sc3c(c2c(=O)[nH]1)CCC(C)C3 (stereo unspecified)	19	5	/	/	/
O=C(N/N=C/c1cccnc1)c1ccc([N+](=O)[O-])cc1Cl	9	-9	i	i	/
O=C(C1CCCO1)N1CCc2nc(N3CCCCC3)[nH]c(=O)c2C1 (stereo unspecified)	1	7	/	/	/
CCN1CCCC1CN(Cc1cc2ccc(C)c(C)c2[nH]c1=O)C(=O)Nc1ccc(OC)cc1 (stereo unspecified)	13	-14	/	/	/
COc1ncnc2c1oc1nc(CC(C)C)c3c(c12)CCCC3	9	68*	/	/	+
CCOc1cccc(CNc2ccc(O)cc2)c1OCc1ccc(Cl)cc1	12	77*	i	i	+
COc1ccccc1CNC(=O)C1(c2ccc(Cl)cc2)CC1	8	69*	i	i	i
CCCOP(=O)(OCCC)c1nc(-c2ccccc2)oc1NCc1ccccc1	15	94*	i	i	+
Cc1ccc(C(=O)CSc2nc3ccccc3c(=O)n2Cc2ccco2)cc1	17	45	/	/	/
C(=N\N1CCN(C2c3ccccc3-c3ccccc32)CC1)/c1cccnc1	15	74*	i	i	i
Cc1ccc(CN2CCN(Cc3cn(C(C)C)c4ccccc34)CC2CCO)o1 (stereo unspecified)	11	17	i	i	/
CC(C)Cn1cnc2c1c(=O)n(C)c(=O)n2C	8	23	i	i	/
Cc1cccc2cc(C(c3nnnn3C3CCCCC3)N3CCCc4ccccc43)c(=O)[nH]c12 (stereo unspecified)	17	33	/	/	/
CCN(CC)C(=O)Cn1cc(C(=O)C(=O)N2CCN(Cc3ccccc3)CC2)c2ccccc21	/	/	i	i	/
CCOC(=O)C1CCCN(c2c(C(=O)c3ccccc3)cnc3ccc(OC)cc23)C1 (stereo unspecified)	7	68*	i	i	i
COc1cc(C2Oc3cc(C4Oc5cc(O)cc(O)c5C(=O)C4O)ccc3OC2CO)ccc1O (stereo unspecified)	10	80*	i	i	i
O=C(O)/C=C/c1ccccc1Oc1ccc(Cl)cc1Cl	4	87*	i	i	+
CC(C)NC(=O)C1CCN(S(=O)(=O)c2cc(Cl)ccc2Cl)CC1	6	-24	/	/	/
COc1ccccc1/C=C(/C(=O)OCC(=O)Nc1ccccc1C(C)C)c1ccccc1	10	68*	i	i	+
O=C1NC2(CCN(C(=O)c3ccc(Cn4cc(Cl)cn4)o3)CC2)Nc2ccccc21	/	-14	/	/	/
CCOC(=O)c1c(-c2ccc(C)o2)csc1NC(=O)CN1CCCCC1	4	66*	i	i	i
CCc1cc2cc3c(cc2nc1SCC(=O)OC(C)C)OCO3	2	81*	i	i	+
SMILES	EP2 antag	EP2 mod	CHT block	CHT allo act	EP2 cAMP induct
O=C(NC1CCCC1)c1ccc(CS(=O)(=O)Cc2ccccc2F)o1	/	/	i	i	/
NS(=O)(=O)c1ccc(NCc2cnc3ccccc3n2)cc1	10	71*	/	/	i
Cc1ccc(C(=O)CNc2cccc([N+](=O)[O-])c2)cc1	6	8	i	i	/
O=C1NC2(CCN(CC(=O)N3CCCCC3)CC2)Oc2ccccc21	9	1	/	/	/
CCN1C=CC(=C(/C=C2\C=CC=CC2=O)CS(=O)(=O)O)C=C1	12	-12	/	/	/
COc1ccc(S(=O)(=O)N2CCc3ccccc3C2)c(C)c1C	15	-91	/	/	/
O=C(NC1CCCCC1)N1CCN(C2CCCC2)CC1	3	15	/	/	/

Screening results: PubChem BioAssay, several laboratories
